# Reference: PubChem BioAssay (NCATS)
# Activity calls are given as the source filed them. The call rests on the fitted dose curve; in most records, active means well fitted activation curve with a large enough effect; inconclusive means small, poorly fitted or top-dose-only effect; inactive means flat fitted curve, though single readings scatter.
# Assay: Cellular Toxicity (caspase-3) HepG2 (AID 654);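 further: cells exposed to compound for 16 hours before reading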
# Conditions: HepG2 caspase-3 activation, luminescence, 0% = DMSO only, 100% = tamoxifen; series mostly up to 92.2 µM; caspase-3 activation: at the top concentration
# Source text: NIH Chemical Genomics Center [NCGC]
# NIH Molecular Libraries Screening Centers Network [MLSCN]
# National Institutes of Environmental Health Sciences [NIEHS]
# National Toxicology Program [NTP]
# We have developed a 1536-well cell-based assay for quantitative high throughput screening (qHTS) against a number of cell lines to determine in vitro caspase 3/7 of small molecules. This particular assay uses the HepG2 cell line which is derived from human hepatocellular carcinoma.
# NCGC Assay Protocol Summary:
# The Caspase-Glo 3/7 assay (Promega) is a homogeneous method to measure caspase-3 and caspase-7 activities in cultured cells. The quantitation of caspase 3/7 activity is based on the cleavage of a peptide-aminoluciferin substrate. After caspase cleaves the substrate the free aminoluciferin is liberated and serves as the substrate of luciferase, which generates the light. The luminescent signal is proportional to amount of caspase 3/7 activity present.
# Using the Caspase-Glo 3/7 assay, the amount of caspase 3/7 activity was measured in the HepG2 cell line with complete culture medium following compound treatment for 16 hours. The assay was performed in opaque white 1536-well plates. In the screen, tamoxifen and doxorubicin were used as positive controls. Library compounds were measured for their ability to cause the activation of caspase 3/7 in the cell line, as reflected by an increase in luminescence signal, in a concentration-dependent manner. Data were normalized to the controls for basal activity (DMSO only) and 100% stimulation (100 uM tamoxifen). AC50 values were determined from concentration-response data modeled with the standard Hill equation.
# qHTS protocol for caspase 3/7 assay in HepG2 cells
# [Step] [Parameter] [Value] [Description]
# 1. Reagent; 5 uL; 1500 HepG2 cells/well
# 2. Time; 5 hr; 37 °C incubation
# 4. Controls; 23 nL; Tamoxifen 0.23 uM to 100 uM & Doxorubicin 7.0 pM to 100 uM
# 5. Time; 16 hr; 37 °C incubation
# 6. Reagent; 5 uL; Caspase-Glo 3/7 reagent
# 7. Time; 20 min; Room Temperature
# 8. Detection; Luminescence; Viewlux plate reader
# Keywords: caspase 3/7, apoptosis, HepG2 cell line, luminescence, NTPHTS, NTPHTS_NCGC, NIEHS, EPA, DSSTox, MLSMR, MLSCN, NIH Roadmap, qHTS, NCGC
row,Compound,caspase-3 activation
1,CCOC(=O)c1ccccc1N,0.544% (inactive)
2,COC(=O)c1ccccc1C(=O)OC,0.145% (inactive)
3,c1ccc(Nc2ccc3ccccc3c2)cc1,-0.431% (inactive)
4,c1ccc2c(c1)-c1cccc3cccc-2c13,-0.204% (inactive)
5,Cc1ccccc1O,-0.285% (inactive)
6,CCOc1cc(C=O)ccc1O,1.93% (inactive)
7,COC1=CC(=O)OC(CCc2ccc3c(c2)OCO3)C1 (stereo not drawn),-0.286% (inactive)
8,Oc1c(Cl)c(Cl)c(Cl)c(Cl)c1Cl,-0.495% (inactive)
9,Oc1ccccc1Cl,0.438% (inactive)
10,CC(C)(c1ccc(OCC2CO2)cc1)c1ccc(OCC2CO2)cc1 (stereo not drawn),1.58% (inactive)
11,CC(=O)/C=C/c1ccccc1,-0.0909% (inactive)
12,O=Cc1ccccc1,0.252% (inactive)
13,CC(C)COC(=O)c1ccccc1C(=O)OCC(C)C,-0.587% (inactive)
